Laboratory results reported in PubChem BioAssay (NCI).
The panel holds about 79,000 compounds, 15% with a hit somewhere; the sample as a whole holds those more often. Active and inactive are the calls of the source. No stated cut-off is given here; in the data, active means growth inhibition above about 70%; inactive means the rest.

How the values were obtained:
[1] = NCI Yeast Anticancer Drug Screen. Data for the rad50 strain (AID 155);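 further: 0% = growth of vehicle-only cultures of the same strain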; settings: S. cerevisiae rad50 strain growth inhibition; at 50.0 µM; stronger effect = higher value
In short: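 Readout: growth inhibition relative to vehicle-treated cultures. Compound exposure was carried out in a genetically defined yeast strain deficient in DNA damage repair.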

[2] = NCI Yeast Anticancer Drug Screen. Data for the mec2-1 strain (AID 157); settings: S. cerevisiae mec2-1 strain, at 50.0 µM, stronger effect = higher value
In short: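 Using mec2-1 yeast: add compound, measure growth, express inhibition versus vehicle-treated cultures.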

[3] = NCI Yeast Anticancer Drug Screen. Data for the sgs1 mgt1 strain (AID 161);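 further: 0% = growth of cultures given vehicle only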; settings: S. cerevisiae sgs1 mgt1 strain, at 50.0 µM, stronger effect = higher value
In short: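 Growth of a repair-deficient yeast mutant was monitored after compound treatment and expressed as inhibition relative to vehicle-treated cultures.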

[4] = NCI Yeast Anticancer Drug Screen. Data for the cln2 rad14 strain (AID 165);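 further: 0% = growth equal to vehicle treated cultures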; settings: S. cerevisiae cln2 rad14 strain, at 50.0 µM, stronger effect = higher value
In short: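 Yeast strain cln2 rad14, bearing defects in cell cycle control and DNA repair, serves as the test system; values reflect growth inhibition compared with vehicle.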

[5] = NCI Yeast Anticancer Drug Screen. Data for the bub3 strain (AID 167); settings: S. cerevisiae bub3 mutant strain, at 50.0 µM, stronger effect = higher value
In short: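 Readout: yeast growth inhibition, expressed relative to vehicle-only wells. The test organism is a mutant strain from a panel with lesions in DNA repair or checkpoint genes.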

[6] = NCI Yeast Anticancer Drug Screen. Data for the mlh1 rad18 strain (AID 175); settings: S. cerevisiae mlh1 rad18 strain growth inhibition; at 50.0 µM; stronger effect = higher value
In short: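 Steps: expose repair-defective yeast to compound; measure growth; express inhibition against vehicle-treated controls.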

Measured: growth inhibition

O=C(Nc1cccc(Cl)c1)Oc1ccccc1
inactive: [1] 17.6% | [2] 4.45% | [3] -4.3% | [4] 16.4% | [5] 15.3% | [6] 8.2%

OC(CCN1CCC2CCC(C2)C1)(c1ccccc1)c1ccc(Cl)cc1 (stereo not given)
inactive: [1] -4.55% | [2] -16.1% | [3] 14% | [4] -26.5% | [5] 4.4% | [6] -17.2%

COc1ccc2c(c1OC)C(Cc1ccccc1)N1CCc3cc4c(cc3C1C2)OCO4 (stereo not given)
inactive: [1] 21.4% | [2] 59% | [3] 48% | [4] 50.8% | [5] 51.6%
active: [6] 77.8%

O=S(=O)(Nc1nccs1)c1ccc(Cl)cc1
active: [3] 74.2%
inactive: [1] 25.1% | [2] 46% | [4] 20.4% | [5] 33% | [6] 68.2%

CCOC(=O)NCc1ccccc1
inactive: [1] 19% | [2] 8.7% | [3] 10.3% | [4] 2.6% | [5] -6.35% | [6] 20.1%

Cc1cc(S(=O)(=O)Nc2n[nH]c(N)n2)c(Cl)cc1Cl
inactive: [1] -52% | [2] 1.55% | [3] -56% | [4] -51% | [5] 9.4% | [6] -48.5%

O=CN/C=C/c1ccccc1O
inactive: [1] -5% | [2] 1.8% | [3] 4.1% | [4] 6.95% | [5] 12.1% | [6] -4.6%

CC1=NN(C(=O)c2cccnc2)C(=O)C1N=Nc1ccc(S(=O)(=O)N=C(N)N)cc1 (stereo not given)
inactive: [1] 4.8% | [2] -14.6% | [3] -12.4% | [4] -6.5% | [5] 0% | [6] -21.9%

CSc1nc(NC2OCC(OC(C)=O)C(OC(C)=O)C2OC(C)=O)c(N=CC=Nc2c(NC3OCC(OC(C)=O)C(OC(C)=O)C3OC(C)=O)nc(SC)[nH]c2=O)c(=O)[nH]1 (stereo not given)
inactive: [1] 11.8% | [2] -7.9% | [3] -0.35% | [4] 7.15% | [5] -1.65% | [6] 8.25%

COc1ccc(/C=C/C(=O)c2c(-c3ccccc3)nn(C)c(=O)c2N2CCCC2)cc1
inactive: [1] -23.8% | [2] -20.3% | [3] -33.2% | [4] -24.4% | [5] -11.2% | [6] -34.1%

O=C1c2cc([N+](=O)[O-])cc3cc([N+](=O)[O-])cc(c23)C(=O)N1CCNCCNCCNCCN1C(=O)c2cc([N+](=O)[O-])cc3cc([N+](=O)[O-])cc(c23)C1=O
active: [1] 85.1% | [2] 90.4% | [3] 91.5% | [4] 90.8% | [5] 89% | [6] 86.1%

CC1(CCl)Nc2ccccc2C(=O)N1c1ccc(F)cc1 (stereo not given)
inactive: [1] -7.55% | [2] -21.9% | [3] -0.9% | [4] 1.4% | [5] 14.6% | [6] -3.35%

COc1cc(C(=O)NOCc2cccc(C(F)(F)F)c2)cc(OC)c1OC
inactive: [1] 39.8% | [2] -11.2% | [3] 15.9% | [4] -14.8% | [5] 2.5% | [6] 6.25%

CCCC(C(=O)O)(c1ccccc1)c1ccccc1
inactive: [1] 11.3% | [2] 0.55% | [3] 5.45% | [4] -24.9% | [5] 7.5% | [6] 1.8%

COC(=O)c1ccc2cc1Nc1c(C#N)cnc(=S)n1-2
inactive: [1] -2.3% | [2] 13.4% | [3] 11.2% | [4] 23.1% | [5] 14.5% | [6] 18.1%

COc1ccc2nc(C)cc(N/N=C/c3cccc(C)n3)c2c1
inactive: [1] 3.95% | [2] -19.2% | [3] -1.55% | [4] -0.8% | [5] -29.8% | [6] -22.1%

CCCCCCC(O)CC[C@H]1CCC[C@@H](C)N1 (stereo not given in full)
inactive: [1] 46% | [2] 26.3% | [3] 39.5% | [4] 38.9% | [5] 45.5% | [6] 38.5%

CCCCOC(C)OCCCC
inactive: [1] 9.3% | [2] -6.35% | [3] -3.4% | [4] 5.2% | [5] 5.65% | [6] -17%

C=CCCCCCCCCCCCCCCCCCC
inactive: [1] -3.55% | [2] -3.8% | [3] 2.8% | [4] 5.9% | [5] -5.3% | [6] 6.2%

CC(=O)OCC(=O)c1ccccc1
inactive: [1] -10.8% | [2] 6.65% | [3] -3.8% | [4] -4.15% | [5] 30.5% | [6] -13.6%

O=c1[nH]c(=O)n(COCc2ccccc2)c2ccc(Br)cc12
inactive: [1] -7.55% | [2] -9.5% | [3] -2.75% | [4] -20.4% | [5] -6.95% | [6] -61.5%

CC1(C)OC2C(COC(=O)c3ccc([N+](=O)[O-])cc3)OC(NC(=O)N(CCCl)N=O)C2O1 (stereo not given)
active: [6] 81.5%
inactive: [1] -34.4% | [2] -21.2% | [3] -20.9% | [4] -11.2% | [5] -36.5%

N#CC(C#N)=C(O)/C(=C/c1ccccc1[N+](=O)[O-])NC(=O)c1ccccc1
inactive: [1] 2.75% | [2] -5.6% | [3] -3.65% | [4] 23.9% | [5] 1.75% | [6] 40.4%

CC(C)CC(C)N=C1CC2CCC1(C)C2(C)C (stereo not given)
inactive: [1] -32.3% | [2] -24.6% | [3] -3.35% | [4] -14.2% | [5] -7.15% | [6] -7.05%

C=C1C(=O)[C@@]23CC[C@@H]4[C@@]5(C)CCC[C@@]4(OC5=O)C2(C)CC[C@]1(OC)C3 (stereo not given in full)
active: [1] 87.2% | [2] 92.5% | [3] 88.3% | [4] 88.5% | [5] 88.4% | [6] 90.7%

CCCCCCCCCCCCCCCCS(=O)(=O)N/N=C(\c1ccc(C(C)C)cc1)N1CCOCC1
inactive: [1] 1.3% | [2] -18.4% | [3] 12.7% | [4] 9.3% | [5] -1.5% | [6] 5.75%

CC(=O)CCCC(=O)O
inactive: [1] 10.5% | [2] 1.25% | [3] -24.5% | [4] -11.9% | [5] 0.45% | [6] 10.2%

Cc1ccc(S(=O)(=O)N(C)c2c(N)n(C)c(=O)n(C)c2=O)cc1
inactive: [1] 2.3% | [2] 5.75% | [3] 0.7% | [4] -49.3% | [5] -5.55% | [6] -4.4%

CC[O-].Cc1ccc2cccc([O-])c2n1.Cc1ccc2cccc([O-])c2n1.Cc1ccc2cccc([O-])c2n1.[Ti+4]
inactive: [1] -18.1% | [2] -5.75% | [3] -1.5% | [4] 20% | [5] -1.25% | [6] 4.3%

O=C1/C(=C/c2ccccc2)CN(C(=O)Oc2ccccc2)C/C1=C\c1ccccc1
inactive: [1] -21% | [2] -15.2% | [3] -12.9% | [4] 10.3% | [5] -7.05% | [6] -13.8%

CCCCCCCc1ccc(N=Cc2ccc(OCCC)cc2)cc1
active: [1] 98.8% | [2] 99.3% | [3] 98.9% | [4] 99% | [5] 97.7% | [6] 99.2%

Cc1ccc(-c2cc(C(=O)NN)c(C#N)c(=O)[nH]2)cc1
inactive: [1] 11.4% | [2] 0.55% | [3] -0.85% | [4] 15.1% | [5] -13.2% | [6] 26.1%

CC(=O)CC(O)(C(F)(F)Cl)C(F)(Cl)Cl (stereo not given)
inactive: [1] -35.5% | [2] -47.7% | [3] -42.8% | [4] 0.2% | [5] -30.1% | [6] -35.8%

CC(C)c1ccc(CN)cc1
inactive: [1] -23.4% | [2] -39.2% | [3] -29.8% | [4] 6.5% | [5] -36.8% | [6] -17.5%

Cc1cc(N(CCC#N)CCC#N)ccc1/C=C1N=C(/C=C\c2ccccc2)OC\1=O
inactive: [1] 5.5% | [2] -8.5% | [3] 5.5% | [4] 12.2% | [5] 10.3% | [6] 5.3%

CC1(C)CC(=O)C(C(c2ccccc2)C2C(=O)CC(C)(C)CC2=O)C(=O)C1
inactive: [1] 4% | [2] -8.9% | [3] 1.8% | [4] 2.6% | [5] 6.5% | [6] 7%

CCOC(=O)C(=O)C(C(=O)OCC)C(C)C(=O)OCC (stereo not given)
inactive: [1] 1.9% | [2] -8.3% | [3] 8.2% | [4] -41.1% | [5] 6.65% | [6] -11.2%

FC(F)(F)c1cccc(N=Cc2ccc(C=Nc3cccc(C(F)(F)F)c3)cc2)c1
inactive: [1] 10.4% | [2] -9.2% | [3] 13.3% | [4] 7.6% | [5] -9% | [6] 1.35%

C/C(=N\N(C)S(=O)(=O)c1ccc(C)cc1)c1ccccc1
inactive: [1] 10.1% | [2] -6.9% | [3] -5.5% | [4] -30.1% | [5] -10.1% | [6] 0.65%

COC(=O)c1cccc2c1ccc1ccc3ccccc3c12
inactive: [1] -7.9% | [2] -19.4% | [3] -7.05% | [4] -84.5% | [5] -10.2% | [6] -17.9%
